Sampled rows, rich in hits. Any-hit rate of the full collection: about 19%.
Pf growth 96h: P. falciparum growth inhibition at 96 hour, primary screen for plastid delayed-death inhibitors; P. falciparum luciferase reporter growth, 96 h; Potency, µM (series often up to 28.7 µM), inactives show at the highest dose activity change, negative = inhibition, actives largely listed as inhibitors; AID 504834; 320,000 tested, 6.9% active; also: potency is read from the fitted curve at half-maximal effect; % is scaled to controls: 0 for no effect and ±100 for the full control effect
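Plates of compound plus infected erythrocytes (2% hematocrit, 0.05% parasitemia final) incubate 96 hours, 37 C, 5% CO2. Detection reagent added; reduced luminescence from the parasites' luciferase reporter flags inhibition.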
AMA1 RON2 block: disrupts binding of P. falciparum AMA1 to RON2. AlphaScreen AMA1-biotinylated RON2 peptide binding. Potency, µM (doses to about 58.2 µM), for inactives: top-dose activity change, negative = inhibition, most hits filed as inhibitors. 360,000 tested, 0.2% active;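 also: potency is read from the fitted curve at half-maximal effect; 0% = vehicle wells and -100% = peptide control; nearly all actives have a fitted effect of over 45% in size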
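AMA1 (3D7) with his tag at 25 nM final met compounds first, then biotinylated RON2 peptide at 25 nM; detection used donor plus acceptor beads, 10 µg/mL apiece, read by AlphaScreen after 30 min at room temperature.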
Shiga toxin inh: inhibitors of Shiga toxin in Vero cells. Vero cells, Shiga toxin protein synthesis inhibition reporter. inhibition, % at 38.7 µM. 290,000 tested, 9.2% active; in the data active = inhibition mostly above about 28%, no sharp cut-off; inactive = mostly below about 43%; also: 0% is about no effect
Pf growth 48h: inhibits P. falciparum growth in the first generation, 48 h; 310,000 tested, 5.9% active; Potency, µM (doses to about 28.7 µM), without a hit: at the highest dose activity change, negative = inhibition, usual class: inhibitors; AID 504832; P. falciparum luciferase growth in erythrocytes, 48 h; also: potency is read from the fitted curve at half-maximal effect; % is scaled to controls: 0 for no effect and ±100 for the full control effect
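Here the parasites carry a stable luciferase gene and grow inside erythrocytes in Albumax-based RPMI medium with compound for one erythrocytic cycle. Activity is scored as loss of luminescent signal.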
SARS PLP yeast: inhibitors of SARS-CoV papain-like protease in yeast; S. cerevisiae expressing SARS-CoV PLpro, growth rescue; Potency, µM (top dose mostly 32.9 µM), without a hit: top-dose activity, positive = growth rescue, actives largely listed as activators; 330,000 tested, 0.19% active; AID 485353; calls by dose curve; also: potency is read from the fitted curve at half-maximal effect; 0% is about no effect; nearly all actives have a fitted effect of over 55% in size
CHX counter: counter-screen for Shiga toxin inhibitors: cycloheximide protein synthesis inhibition | cell reporter, cycloheximide protein synthesis inhibition counterscreen | max response, % | 300,000 tested, 12% active; in the data active = max response mostly above about 13%, no sharp cut-off; inactive = mostly below about 14%; also: read at 38.3 µM for the half of the compounds with a filed dose; 0% is about no effect
* marks the source's active call; other numbers are inactive results; i = inactive; ? = inconclusive; . = no result shown; + = active, no number; [ ] = remark or other dose. Unless noted, calls follow the shape of the dose curve; as a rule, active = well fitted curve in the direction sought with a large enough effect; inconclusive = small, poorly fitted or top-dose-only effect, or another doubt; inactive = no such curve, though single readings can be large; an effect the other way counts as inactive or inconclusive.

SMILES | Pf growth 96h | AMA1 RON2 block | Shiga toxin inh | Pf growth 48h | SARS PLP yeast | CHX counter
CCN(CC)c1ccc(N=Nc2ncn[nH]2)cc1 | 39% | 35% | 124* | 197% | -7% | 34*
CC1(C)C(=O)OC(c2ccccc2)C(C)(C)C1=O (stereo unspecified) | 22% | -1% | -3 | 10% | 1% | 1
CN(c1ccccc1)S(=O)(=O)c1ccc(C(=O)Nc2ncccc2O)cc1 | 9.3µM* | 74% | . | 6.6µM* | -11% | .
Cc1ccc(NS(=O)(=O)c2ccc(C(=O)N3CCCCCCC3)cc2)cc1 | 2.1µM* | -8% | 99* | ? | -3% | 41*
COc1cccc(NC(=O)C2CCCCC2)c1 | ? | ? | 44* | 83% | -19% | 29*
Cc1ccnc(NC(=O)c2cccc([N+](=O)[O-])c2C)c1 | 121% | -14% | 51 | 121% | -3% | 16
Cc1ccc(S(=O)(=O)c2nc(-c3ccccc3Cl)oc2N(C)C)cc1 | ? | -30% | 86* | 132% | 2% | 57*
O=C(CSc1nnc(CNC(=O)c2ccco2)o1)Nc1ccccc1C(F)(F)F | -1% | -3% | 9 | 11% | 1% | 3
Cc1cccc(-n2ccnc2SCC(=O)Nc2ccc3c(c2)OCCO3)c1 | ? | -11% | -2 | 2% | -4% | 27*
O=C(CCN1C(=O)c2ccccc2C1=O)Nc1nc2ccccc2s1 | 137% | -16% | -38 | 3% | ? | 19*
NS(=O)(=O)c1cc(C(=O)N=Nc2c(O)[nH]c3ccccc23)ccc1Cl | 1.5µM* | -7% | 12 | 10µM* | 0% | 7
COc1ccc(C(=O)C2CCCN(C(=O)CCC3=NNC(=O)CC3)C2)c(C)c1 (stereo unspecified) | 10µM* | -3% | 17 | 0% | 0% | -4
O=C1C(Cl)=C(N2CCOCC2)C(=O)N1CCc1ccccc1 | ? | 49% | 133* | 106% | -3% | 47*
CSc1nsc(SCC(=O)Nc2ccc(F)cc2)n1 | 20% | 8% | 42 | 66% | -3% | 9
Cn1ccnc1SCC(=O)Nc1nc2c(F)c(F)c(F)cc2s1 | 18% | -4% | 9 | 26% | -2% | -1
COc1ccc(S(=O)(=O)N2CCCCCC2)cc1C(=O)NCCc1ccc(F)cc1 | ? | -7% | . | ? | 1% | .
COC(=O)c1sc(NC(=O)C(C)C)c(C(=O)OC)c1C | ? | 1% | 16 | 9% | 9% | 40*
CCCCC(CC)CNC(=O)C(Cc1ccccc1)NS(=O)(=O)c1ccc2c(c1)CCC(=O)N2 (stereo unspecified) | 12µM* | 17% | -4 | ? | -2% | -4
CC(OC(=O)COc1ccccc1[N+](=O)[O-])C(=O)Nc1ccc(N2CCOCC2)cc1 (stereo unspecified) | 3% | -8% | 73 | 51% | 3% | 21
Cc1ccc(S(=O)(=O)CCc2nc3ccccc3s2)cc1 | ? | -2% | 20 | 34% | 14% | 5
O=C(COC(=O)c1ccc(S(=O)(=O)N2CCOCC2)cc1)NC1CCCCCC1 | -12% | -5% | -8 | -24% | 3% | -3
CC1S/C(=N/N=C/c2ccco2)N(Cc2ccccc2)C1=O (stereo unspecified) | -10% | -10% | 99* | -13% | -3% | 35*
CCOc1ccc(N(CC(=O)Nc2ccc3c(c2)OCCO3)S(=O)(=O)c2c(C)noc2C)cc1 | 10µM* | -3% | 3 | . | 1% | -4
CC(C)C(=O)Nc1ccc(NC(=O)c2cccs2)cn1 | 0% | -5% | 114* | 127% | 5% | 50*
c1ccc(-c2cnn3c(-c4ccccc4)c(-c4ccccc4)nc3n2)cc1 | -6% | 26% | -11 | 15% | -28% | 5
CN(Cc1ccc(OC(F)F)cc1)C(=O)/C=C/c1ccc(S(=O)(=O)N2CCOCC2)cc1 | . | -12% | . | . | 9% | .
Cc1ccc2cc(C)c3nnc(SCC(=O)N4CCN(C(=O)c5ccco5)CC4)n3c2c1 | . | -4% | -10 | 13µM* | 1% | 10
Clc1ccccc1CSC1=NCCN1 | 23% | -10% | 9 | 15µM* | 1% | 12
